From publication PMC13494018
A number with no mark means an inactive call. No rule for the calls is given here.

B1: design_623_6e2e8b1f-5d9a-4413-9869-27a184816b12_2159_dldesign_0_cycle1_af2pred (protein)
chain: AAAAAAKVAEAAAKAMLRTAKAILKESKASGGAKAPDALAAAEVALALADDLERQGGDPKTAEKLKKEAKAVAAEAKKVAA
B2: design_623_6e2e8b1f-5d9a-4413-9869-27a184816b12_1704_dldesign_0_cycle1_af2pred (protein)
chain: MEEALTEAFRAVAEMNRLAEEARKANPEAAEKAEEARREMSRLAIEAARSDAETAAELAKKIKEILEKTKKVVEELA
B3: design_623_6e2e8b1f-5d9a-4413-9869-27a184816b12_2025_dldesign_0_cycle1_af2pred (protein)
chain: GEERLLAAINEGARAILEVTAPESDAQRNAVVHAFILGMVRGPEQGLADLAAAAAALSPEVAKAAVEEATKIIERYLA
B4: design_376_bf9d4634-8475-4fdb-a175-1db49a23bdcd_302_dldesign_0_cycle1_af2pred (protein)
chain: GEAEKEKLKKEIYKLYREERKKVAEAIKKGKEEGKEALEKAEKALEEKAKEAAKYPEAAQLALQYKEALKEYYEMASK
B5: design_623_6e2e8b1f-5d9a-4413-9869-27a184816b12_2057_dldesign_0_cycle1_af2pred (protein)
chain: MEVIEKLKEYGQQAIDILTGLAKAQPAVKDVAEPAAQEVREATKKAVERGEKEGEEAAKKEYEKVHALANAALARVSKLAAA
B6: design_376_bf9d4634-8475-4fdb-a175-1db49a23bdcd_214_dldesign_0_cycle1_af2pred (protein)
chain: MELLKEAEKYAKEAKEYAEKALKEPEKAEEYVKKAAEYVAKLYELAAEAYRLDKELGKKAKKLAKEARKEVKEKYKEAKK
B7: design_623_6e2e8b1f-5d9a-4413-9869-27a184816b12_1669_dldesign_0_cycle1_af2pred (protein)
chain: SSALQTVKGYLALGKVAATAIRSGKVELGKELAEAAIKGALEAGKEHPEVAEEAEKAAEEIRKITEEALEEVEEA
B8: design_623_6e2e8b1f-5d9a-4413-9869-27a184816b12_1572_dldesign_0_cycle1_af2pred (protein)
chain: KAEEVVKIVREAAREAKKDPEKAKEYANRALGALLDLAKAGSQEAALVASQGAAKIAKKITSGASAEEIAKALEEAAKKVEEAAKKE
B9: design_623_6e2e8b1f-5d9a-4413-9869-27a184816b12_1410_dldesign_0_cycle1_af2pred (protein)
chain: SEELRERARELREEAERAEREAREAAERGDAERVREQLRRLSRLAAEAARLANQATAAGDEETAAEANEALARAVEAMERAQEWAE
B10: design_623_6e2e8b1f-5d9a-4413-9869-27a184816b12_1942_dldesign_0_cycle1_af2pred (protein)
chain: AAAAATVAANAALAMAKKALEIAERAKKAGEEAPELAQSALQALDVAEALIAYATAISAAADAATKAKLAEAKKVVKEAREIAEKVIK
B11: design_623_6e2e8b1f-5d9a-4413-9869-27a184816b12_1758_dldesign_0_cycle1_af2pred (protein)
chain: AEKVKELAKKAEELAKKAEKAAKESLAKAEKYAAKADELAREVNREAQKVATSGEAGEALLKALEAQAKARKALAEAKAKAEA
B12: design_376_bf9d4634-8475-4fdb-a175-1db49a23bdcd_538_dldesign_0_cycle1_af2pred (protein)
chain: EAAELAALKAAGKAMAAVVKAADPALGAKVAATVEAGAKGTPAEFKKALQDAIGAVLLENPEAGRAAAKAAKDTYKAAKAA
B13: design_376_bf9d4634-8475-4fdb-a175-1db49a23bdcd_604_dldesign_0_cycle1_af2pred (protein)
chain: SVAAITAHAEALARKAVADPANAAAYLSEARDYVLTNGDAEALRAAADVLRALGAKAPGGAAFAAAARILERAAEDIEKA
B14: design_376_bf9d4634-8475-4fdb-a175-1db49a23bdcd_131_dldesign_0_cycle1_af2pred (protein)
chain: DLEEELKKLIEKALKGNLEEALKALDEAVKLVEEKLSKTTADTAKEIAKAGKENAKKAETEEEARKNIAKALKTIKRIALLDAE
B15: design_623_6e2e8b1f-5d9a-4413-9869-27a184816b12_1575_dldesign_0_cycle1_af2pred (protein)
chain: NAGQAVADALRAATEAERAAAAVDPALAAQARALLAKAMQAAVAGDDAEAIAYAAEVRALRDEVLARAAA
B16: design_623_6e2e8b1f-5d9a-4413-9869-27a184816b12_1750_dldesign_0_cycle1_af2pred (protein)
chain: DLLEQARIAANSTVALKKTTKEILAKSTPESAEKVAEVAVELAKQAKELGKKAGTKEAKELAKKAEKAAKEAVEAVKKAKA
B17: design_376_bf9d4634-8475-4fdb-a175-1db49a23bdcd_377_dldesign_0_cycle1_af2pred (protein)
chain: GEEVEKLYKELIKAGKEADKALELAVKIGKVDSETLQILGEASIYADNPELAKGLAERDPEKAKERIKETKKAVEEVKKLYKEYK
B18: design_623_6e2e8b1f-5d9a-4413-9869-27a184816b12_2207_dldesign_0_cycle1_af2pred (protein)
chain: NPKVEELREEVRRLIAELARAGVAGTPEIAATVGAAIEQALKLLGESRETGEESLKEAIKIVKEALKAAA
B19: design_623_6e2e8b1f-5d9a-4413-9869-27a184816b12_1571_dldesign_0_cycle1_af2pred (protein)
chain: GEEAKKLAEEGDKLAEQGKAATPQEGLALLLEAAKKYSEAARLYREAGNEEEAAKAEAKLQEVNAQLNAAAKAAIAA
B20: design_376_bf9d4634-8475-4fdb-a175-1db49a23bdcd_541_dldesign_0_cycle1_af2pred (protein)
chain: EEEAKKLVEKAKEKLKKAKETAKNGTAEEAAKTAKEVFKEAREYGKKLKKKGYDEEYVKKIAEYAHEAAEIYAEESNKV
B21: design_376_bf9d4634-8475-4fdb-a175-1db49a23bdcd_370_dldesign_0_cycle1_af2pred (protein)
chain: SLGKKLSEALRKAVRAARKAVEYMKAGDEENAEKYYKEAKEYAKELPEDVRNFVLNTMEKKIEEAKKEYA
B22: design_623_6e2e8b1f-5d9a-4413-9869-27a184816b12_2213_dldesign_0_cycle1_af2pred (protein)
chain: AVEELLAKAKEYAAKLKELADDLEAAKALATEKREDIGQVIMAAAIVAATESPEVAARAREVQRHAWSLQR
B23: design_376_bf9d4634-8475-4fdb-a175-1db49a23bdcd_425_dldesign_0_cycle1_af2pred (protein)
chain: DEEDEKNLEKVKRIYERAKELAKEGLEAIKKGTSKTKALYGAAKLERAAEAAKAASGGKHKEEMKKIAEESKKLAKELEEASKTY
B24: design_376_bf9d4634-8475-4fdb-a175-1db49a23bdcd_110_dldesign_0_cycle1_af2pred (protein)
chain: VEELVEKVKKETAKKVWESTDLSAEEKEKVADELEALAKELAKISPEAAKAAKKAAAVVKRFAEDEKKAE
B25: design_376_bf9d4634-8475-4fdb-a175-1db49a23bdcd_502_dldesign_0_cycle1_af2pred (protein)
chain: GKKEKALKELEKLKKEAEELEEEGKKAGPKAYQEAGSMLIKIESALSAAKKGDEEEAEKAAKKAKEAYEKGKEKVTKLIKEEKAKKE
B26: design_376_bf9d4634-8475-4fdb-a175-1db49a23bdcd_232_dldesign_0_cycle1_af2pred (protein)
chain: EKEKLEKIVEEIKKYVEEAKELAKGDISSQSKAVSLLHKAFSLAGKAIGKEAKELEDKMLNAETMEEAVKIGEELYEKFSKIAKA
B27: design_623_6e2e8b1f-5d9a-4413-9869-27a184816b12_1921_dldesign_0_cycle1_af2pred (protein)
chain: SSVAAFLAAAAQAVKAAAEQGNLAAAAAFLRAAALASDPEAGKKLEALAKAAEAATAEEGKAIAKEGAKLLKELAEEVEAK
B28: design_623_6e2e8b1f-5d9a-4413-9869-27a184816b12_2491_dldesign_0_cycle1_af2pred (protein)
chain: TAKALAAAVEKAKELAAIVAEVQGDGAFGAAMVNTLANYAAAAGVPQALVDRARAAAKEALASADGAKVALAELKALAAEFKAA
B29: design_623_6e2e8b1f-5d9a-4413-9869-27a184816b12_1355_dldesign_0_cycle1_af2pred (protein)
chain: AVAQQALATAQRNLERAKEYAKAGDVKAATAFATTAITLAQAVAATDPALAPQAQAIIDQAQAVIEEAKA
B30: design_376_bf9d4634-8475-4fdb-a175-1db49a23bdcd_487_dldesign_0_cycle1_af2pred (protein)
chain: DIKEELKKLAEEVKKLAKEVAELSKKDKEEAKVKAEEAEKLAEKALELAVKAIKEDEEAREVAHEAITEAFYALSVADAAK
B31: design_376_bf9d4634-8475-4fdb-a175-1db49a23bdcd_661_dldesign_0_cycle1_af2pred (protein)
chain: SENIKKLSDARNEAIKYLREAVKLAGEEIKEEAAKAIELIGDLEKIPEALEEIEKAIKLAEKVENAEEVKKLLKKAKESAEEALKLS
B32: design_623_6e2e8b1f-5d9a-4413-9869-27a184816b12_1798_dldesign_0_cycle1_af2pred (protein)
chain: AAAEEKTKAYEIALETAKLLTAAAALADELAATNPEAAALAAQARQLNVDLNKTAIAGELTLELAEEYLKKAKEIAARVKALAKAA
B33: design_623_6e2e8b1f-5d9a-4413-9869-27a184816b12_1434_dldesign_0_cycle1_af2pred (protein)
chain: DAAAKELRERATALAGRTLLALARDPAEGERTLEEAVKELEALGKESGLEELAKEEAARLRAQYEAFRAVAEA
B34: design_623_6e2e8b1f-5d9a-4413-9869-27a184816b12_1445_dldesign_0_cycle1_af2pred (protein)
chain: EEAVLERIRALGEEGAALFQAAIKAAVAGDVAAAEALLKAGREKFEEAIALGEATSPRARELAEEVRRRMEAGEKIAQLAIEGAKA
B35: design_623_6e2e8b1f-5d9a-4413-9869-27a184816b12_1541_dldesign_0_cycle1_af2pred (protein)
chain: DFFEKALKAAKAALKKAEEALEKGKEDLAAAKAAVHQAQAAYVLASGLAVAAEAAGADPKVAKEAKELAEKAKELMEQGKKLAAKLA
B36: design_623_6e2e8b1f-5d9a-4413-9869-27a184816b12_1663_dldesign_0_cycle1_af2pred (protein)
chain: GLEEFEKIVREAAEKVIENAGDPEKQREIVLEAAKKAEEAGYSATVGAGAINARVRAEGTPEAAAIAAEVYQELRDKERA
B37: design_376_bf9d4634-8475-4fdb-a175-1db49a23bdcd_737_dldesign_0_cycle1_af2pred (protein)
chain: MAREKQIKLYGESLLEIAIESAVAAIKKYEDAYKIIKELSEKRAKKAEEAGDKEMGEKIKKIGKEIAELAEKDKEKALEYAKKL
B38: design_376_bf9d4634-8475-4fdb-a175-1db49a23bdcd_69_dldesign_0_cycle1_af2pred (protein)
chain: ANKEEVDAAADAISEAFRLAREYVLKEGLDPKEVANKLIQGLDDIEYGLALGEELEKDPASAEAGKALKKAAELLAKI

VTCN1, Q7Z7D3, sequence (Q7Z7D3 whole entry): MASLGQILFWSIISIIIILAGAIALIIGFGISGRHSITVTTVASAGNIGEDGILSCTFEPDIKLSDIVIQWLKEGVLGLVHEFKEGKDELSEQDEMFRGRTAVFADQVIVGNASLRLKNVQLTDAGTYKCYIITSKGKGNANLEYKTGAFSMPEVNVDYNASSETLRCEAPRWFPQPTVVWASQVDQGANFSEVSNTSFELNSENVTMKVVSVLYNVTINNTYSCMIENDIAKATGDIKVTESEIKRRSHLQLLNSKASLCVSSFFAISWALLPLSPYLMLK
CD276, Q5ZPR3, sequence (Q5ZPR3 whole entry): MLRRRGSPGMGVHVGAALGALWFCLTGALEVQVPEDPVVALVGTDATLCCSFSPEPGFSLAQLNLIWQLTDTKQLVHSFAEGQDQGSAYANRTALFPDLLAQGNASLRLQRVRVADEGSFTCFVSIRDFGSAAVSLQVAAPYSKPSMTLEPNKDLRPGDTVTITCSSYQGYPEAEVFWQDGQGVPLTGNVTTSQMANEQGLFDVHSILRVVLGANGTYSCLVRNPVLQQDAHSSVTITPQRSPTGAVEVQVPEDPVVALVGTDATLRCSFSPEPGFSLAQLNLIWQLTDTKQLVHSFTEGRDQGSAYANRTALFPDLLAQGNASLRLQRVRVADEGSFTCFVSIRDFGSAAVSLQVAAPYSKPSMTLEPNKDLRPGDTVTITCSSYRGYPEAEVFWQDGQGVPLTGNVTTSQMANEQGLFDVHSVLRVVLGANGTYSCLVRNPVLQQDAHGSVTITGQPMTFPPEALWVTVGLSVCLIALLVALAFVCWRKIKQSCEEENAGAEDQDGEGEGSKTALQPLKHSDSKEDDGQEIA

Binder | binding in a display sort (CD276, Q5ZPR3) | binding in a display sort (VTCN1, Q7Z7D3)
B1 | not found | –
B2 | not found | –
B3 | not found | –
B4 | – | not found
B5 | not found | –
B6 | – | not found
B7 | not found | –
B8 | not found | –
B9 | not found | –
B10 | not found | –
B11 | not found | –
B12 | – | not found
B13 | – | not found
B14 | – | not found
B15 | not found | –
B16 | not found | –
B17 | – | not found
B18 | not found | –
B19 | not found | –

Binder | binding in a display sort (CD276, Q5ZPR3) | binding in a display sort (VTCN1, Q7Z7D3)
B20 | – | not found
B21 | – | not found
B22 | not found | –
B23 | – | not found
B24 | – | not found
B25 | – | not found
B26 | – | not found
B27 | not found | –
B28 | not found | –
B29 | not found | –
B30 | – | not found
B31 | – | not found
B32 | not found | –
B33 | not found | –
B34 | not found | –
B35 | not found | –
B36 | not found | –
B37 | – | not found
B38 | – | not found
